Laboratory results reported in the supplement of paper PMC12282887.
± gives the standard deviation of the averaged measurements.

Tested on: E. coli BW25113 marRABp lux reporter
Assay: promoter activity interaction Z-score (Lux/OD deviation from empty-vector control); higher = stronger promoter induction by the compound
Method: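 E. coli BW25113 (wild type or ΔmarA/ΔsoxS/Δrob) carrying pTU175 luxCDABE promoter reporters was grown in LB in 384-well plates at 37°C with each of 94 compounds at 4 two-fold concentrations, in biological duplicates. Luminescence and OD600 were read every 30 min for 12 h and integrated as AUC over 8 h (0-8 h WT, 1-9 h mutants). Lux AUC was divided by OD AUC; the interaction score is the residual of a Huber robust fit of each promoter against the empty-vector control, then Z-transformed per promoter.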

For `COc1cc(NS(=O)(=O)c2ccc(N)cc2)ncn1` [Sulfamonomethoxine], the “promoter activity interaction Z-score” value (7 µg/ml, genetic background: wild type) was 0.165 ± 0.29, the “promoter activity interaction Z-score” value (7 µg/ml, genetic background: ΔmarA) was 0.199 ± 0.22 and the “promoter activity interaction Z-score” value (7 µg/ml, genetic background: Δrob) was 0.0754 ± 0.022. The “promoter activity interaction Z-score” value (7 µg/ml, genetic background: ΔsoxS) was -0.0457 ± 0.27, the “promoter activity interaction Z-score” value (14 µg/ml, genetic background: wild type) was 0.419 ± 0.21 and the “promoter activity interaction Z-score” value (14 µg/ml, genetic background: ΔmarA) was 0.246 ± 0.58. The “promoter activity interaction Z-score” value (14 µg/ml, genetic background: Δrob) was -0.0243 ± 0.36, the “promoter activity interaction Z-score” value (14 µg/ml, genetic background: ΔsoxS) was -0.0217 ± 0.15 and the “promoter activity interaction Z-score” value (28 µg/ml, genetic background: wild type) was 0.52 ± 0.32. The “promoter activity interaction Z-score” value (28 µg/ml, genetic background: ΔmarA) was 0.729 ± 0.45, the “promoter activity interaction Z-score” value (28 µg/ml, genetic background: Δrob) was 0.602 ± 0.038 and the “promoter activity interaction Z-score” value (28 µg/ml, genetic background: ΔsoxS) was 0.101 ± 0.14. The “promoter activity interaction Z-score” value (56.1 µg/ml, genetic background: wild type) was 1.09 ± 0.8, the “promoter activity interaction Z-score” value (56.1 µg/ml, genetic background: ΔmarA) was 1.14 ± 0.16 and the “promoter activity interaction Z-score” value (56.1 µg/ml, genetic background: Δrob) was 1.18 ± 0.4. For the same compound, the “promoter activity interaction Z-score” value (56.1 µg/ml, genetic background: ΔsoxS) was 1.04 ± 0.46.
In the case of `CN(C)C(=O)C(CCN1CCC(O)(c2ccc(Cl)cc2)CC1)(c1ccccc1)c1ccccc1` [Loperamide], the “promoter activity interaction Z-score” value (32.1 µg/ml, genetic background: wild type) is reported as -0.202 ± 0.03, the “promoter activity interaction Z-score” value (32.1 µg/ml, genetic background: ΔmarA) is reported as -0.0422 ± 0.33 and the “promoter activity interaction Z-score” value (32.1 µg/ml, genetic background: Δrob) is reported as -0.0553 ± 0.2. The “promoter activity interaction Z-score” value (32.1 µg/ml, genetic background: ΔsoxS) was -0.22 ± 0.2, the “promoter activity interaction Z-score” value (64.2 µg/ml, genetic background: wild type) was -0.233 ± 0.17 and the “promoter activity interaction Z-score” value (64.2 µg/ml, genetic background: ΔmarA) was 0.346 ± 0.1. For the same compound, the “promoter activity interaction Z-score” value (64.2 µg/ml, genetic background: Δrob) was -0.132 ± 0.024, the “promoter activity interaction Z-score” value (64.2 µg/ml, genetic background: ΔsoxS) was -0.171 ± 0.18 and the “promoter activity interaction Z-score” value (128.4 µg/ml, genetic background: wild type) was -0.314 ± 0.22. The “promoter activity interaction Z-score” value (128.4 µg/ml, genetic background: ΔmarA) was 0.0947 ± 0.21, the “promoter activity interaction Z-score” value (128.4 µg/ml, genetic background: Δrob) was -0.192 ± 0.036 and the “promoter activity interaction Z-score” value (128.4 µg/ml, genetic background: ΔsoxS) was -0.213 ± 0.17. For the same compound, the “promoter activity interaction Z-score” value (256.8 µg/ml, genetic background: wild type) was -0.0275 ± 0.19, the “promoter activity interaction Z-score” value (256.8 µg/ml, genetic background: ΔmarA) was 0.711 ± 0.64 and the “promoter activity interaction Z-score” value (256.8 µg/ml, genetic background: Δrob) was -0.0389 ± 0.11. For the same compound, the “promoter activity interaction Z-score” value (256.8 µg/ml, genetic background: ΔsoxS) was -0.046 ± 0.47.
